# The full data set covers some 21,000 targets. This sample favours those with the largest changes.
# Target: PYCR1_P32322_95_HIVVSCAAGVTISSIEK (UniProt P32322)
# Assay: probe-labelled cysteine peptide fold change vs DMSO (competition) (log2 fold change); higher = less target engagement (more negative = stronger competition)
# Conditions: THP-1, incubation time: 4 h
# 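Note: competitive chemoproteomic profiling in live THP-1 cells with an iodoacetamide desthiobiotin (IA-DTB) probe, comparing probe-labelled peptide intensities in compound-treated cells against DMSO-treated controls.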
structure (smiles),measurement,setting,value
CC1Cc2ccccc2N1C(=O)C1CCCN(C(=O)CCl)C1 (mixture of isomers) [TRIM25 ligand 11 (diastereomer mixture)],probe-labelled cysteine peptide fold change,10 µM,0.0152
same,probe-labelled cysteine peptide fold change,50 µM,0.0688

# Reference: the supplement of paper PMC12067093, “Discovery and optimisation of a covalent ligand for TRIM25 and its application to targeted protein ubiquitination” (Chemical Science, 2025)
